Assay results from PubChem BioAssay (Tox21).
Calls of active or inactive are those of the source. Calls come from the whole dose curve.

These compounds were tested against Muscarinic acetylcholine receptor M1 (Homo sapiens) (UniProt P11229) (assay: Cholinergic receptor muscarinic 1 (CHRM1) small molecule agonists, cell-based qHTS assay (AID 1963589; note: nearly all actives have a fitted effect of over 35% in size)). Conditions: CHRM1-CHO cells, agonist mode, calcium flux fluorescence; series mostly up to 76.8 µM; activation: at the top concentration.
Text: National Center for Advancing Translational Sciences [NCATS]
Division of Preclinical Innovation [DPI]
U.S. Environmental Protection Agency [EPA]
National Institutes of Environmental Health Sciences [NIEHS]
National Toxicology Program [NTP]
U.S. Food and Drug Administration [FDA]
The CHRM1 is a muscarinic receptor. This receptor plays a crucial role in learning and memory processes and has long been identified as a promising therapeutic target for the improvement of cognitive decline in Alzheimer's disease (AD). The CHRM1-CHO cell line stably expressing human muscarinic acetylcholine receptor M1 (CHRM1) can be used for screening agonists and antagonists of interactions between CHRM1 and its ligands. The CHRM1-CHO Calcium Flux Assay is a homogeneous fluorescence-based assay for detecting the intracellular calcium level using FDSS kinetic plate reader system.
CHRM1-CHO cells were dispensed at 1000 cells/3uL/well in 1536-well black-clear bottom plates using a Multidrop Dispenser. After the assay plates were incubated at a 37 C/5% CO2 incubator for 18 h, 3 uL of Dye Loading Buffer was transferred to the assay plate by a Flying Reagent Dispenser. The assay plates were incubated at 37 C for 1h. For agonist mode, 23 nL of compounds dissolved in DMSO, positive controls or DMSO only was transferred to the assay plate by a pin tool. […] Each test compound was measured at 15 concentrations in three independent runs.
% is set by controls: 0 for no effect and ±100 for the full control effect.

Chain of Muscarinic acetylcholine receptor M1 (Homo sapiens) (P11229 whole entry, looked up): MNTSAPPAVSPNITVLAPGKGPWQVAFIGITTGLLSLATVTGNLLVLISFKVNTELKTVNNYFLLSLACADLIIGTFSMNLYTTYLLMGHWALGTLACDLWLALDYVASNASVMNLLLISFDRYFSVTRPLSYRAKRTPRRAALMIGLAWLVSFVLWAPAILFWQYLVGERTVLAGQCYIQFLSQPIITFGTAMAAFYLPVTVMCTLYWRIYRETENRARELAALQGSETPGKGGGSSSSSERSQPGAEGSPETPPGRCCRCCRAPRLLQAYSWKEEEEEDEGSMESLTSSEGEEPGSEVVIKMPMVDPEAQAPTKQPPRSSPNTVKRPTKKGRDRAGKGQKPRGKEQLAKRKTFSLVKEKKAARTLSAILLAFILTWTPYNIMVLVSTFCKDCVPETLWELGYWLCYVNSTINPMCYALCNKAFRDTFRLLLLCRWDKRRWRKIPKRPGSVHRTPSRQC

Compound	activation
CC(C)C(=O)OCc1cccc(OC(=O)[C@@H]2N3C(=O)[C@@H](NC(=O)Cc4ccccc4)[C@H]3SC2(C)C)c1	-0.0398% [at 35.3 µM] (inactive)
C/C(=C\C(C)CC(C)CC(C)C)C1CC(=O)OC1=O (stereo not given)	0.748% (inactive)
OCc1ccccn1	0.0614% [at 35.3 µM] (inactive)
CCCCCCCCCCCc1ccccc1	2.21% (inactive)
C[C@@H](CN1CC(=O)NC(=O)C1)N1CC(=O)NC(=O)C1	2.02% [at 35.3 µM] (inactive)
O=C(CCCN1CCC(O)(c2ccc(Br)cc2)CC1)c1ccc(F)cc1	8.74% [at 35.3 µM] (inactive)
Cc1cc(C(C)(C)C)c(O)c(C)c1Cn1c(=O)n(Cc2c(C)cc(C(C)(C)C)c(O)c2C)c(=O)n(Cc2c(C)cc(C(C)(C)C)c(O)c2C)c1=O	-0.752% (inactive)
CC(C)(C)C(=O)OCOC(=O)[C@@H]1N2C(=O)[C@@H](NC(=O)[C@H](N)c3ccccc3)[C@H]2SC1(C)C	4.98% [at 35.3 µM] (inactive)
CCc1ccc(O)c(OC)c1	-0.327% (inactive)
CC(C)(O)c1ccccc1	-0.0104% (inactive)
CCCCCCCCC(C)=O	-0.11% (inactive)
CCCCC(CC)COC(=O)COc1ccc(Cl)cc1Cl (stereo not given)	-1.08% (inactive)
Cn1nnc2c(C(N)=O)ncn2c1=O	-0.274% [at 35.3 µM] (inactive)
CC(C)(O)c1ccc(CNC(=O)c2cccnc2Oc2ccc3nonc3c2)cc1	0.221% (inactive)
[O]=[Mo](=[O])=[O]	0.586% [at 15.8 µM] (inactive)
O=C1OC(OC(=O)c2cccnc2Nc2cccc(C(F)(F)F)c2)c2ccccc21 (stereo not given)	2.62% [at 35.3 µM] (inactive)
[O]=[Bi]	0.394% [at 6.97 µM] (inactive)
CN(C)CCN1CCOCC1	0.0652% (inactive)
C=CC(=O)OCC(Br)CBr (stereo not given)	-0.563% (inactive)
CCCCCOC(=O)CCC	-0.118% (inactive)

Compound	activation
CCOc1ccc([N+](=O)[O-])cc1	3.69% (inactive)
Nc1ccnc(=O)[nH]1	-0.0656% (inactive)
CC(C)(C)C(=O)NCCCC(=O)O	0.104% [at 35.3 µM] (inactive)
CC1OC(=O)C(C)OC1=O (stereo not given)	0.328% (inactive)
CCCCCC[C@@H](O)C/C=C\CCCCCCCC(=O)OCC(O)CO (stereo not given in full)	1.95% (inactive)
O=C1N(c2ccccc2)c2ccccc2C1(Cc1ccncc1)Cc1ccncc1	-0.37% [at 35.3 µM] (inactive)
COc1ccc(C)cc1[N+](=O)[O-]	-0.0426% (inactive)
Cc1cccc(N(C)C(=S)Oc2ccc3c(c2)CCC3)c1	-0.275% [at 35.3 µM] (inactive)
CCc1nnc(NS(=O)(=O)c2ccc(N)cc2)s1	-0.109% [at 35.3 µM] (inactive)
C[Si](NC1CCCCC1)(NC1CCCCC1)NC1CCCCC1	0.705% (inactive)
O=C(O)CP(=O)(O)O	-0.345% [at 35.3 µM] (inactive)
CC(CO)(CO)C(=O)O	-0.363% (inactive)
CCCCCCCCCCc1ccccc1	0.265% (inactive)
Nc1ccc(C(=O)N2CC3CC(CN(Cc4ccccc4)C3)C2)cc1	-0.527% [at 35.3 µM] (inactive)
Cc1scc2c1N(C(=O)CN1CCN(C)CC1)c1ccccc1NC2=O	-0.411% [at 35.3 µM] (inactive)
COc1ccc(OC)c(N=Nc2c(O)ccc3ccccc23)c1	0.843% (inactive)
O=C1c2ccccc2C(=O)C1c1ccc2ccccc2n1	-0.945% [at 35.3 µM] (inactive)
ClC1=C(Cl)C1(Cl)Cl	0.172% (inactive)
CC(C)(O)c1coc(S(=O)(=O)NC(=O)Nc2c3c(cc4c2CCC4)CCC3)c1	-0.966% (inactive)
Oc1ccc(Nc2ccccc2)cc1	-0.383% (inactive)
